# Compounds without any hit were thinned out: in the full panel of roughly 83,000, 20% have a hit.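 Cell lines were cultured in 96-well plates, exposed to a single compound concentration, and assessed for percent growth 48 hours later.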 Unmarked numbers belong to inactive results. The source made the active and inactive calls. How the source made its calls: active means growth percent below 10; inactive means the rest.
# Columns and labels:
# Assay in all cases: NCI-60 one-dose screen, 48 h (100 = growth as untreated, 0 = no growth, -100 = all killed)
# Settings in all cases: 10 µM
# HT29 colon = system: HT29 colon
# SNB-75 CNS = system: SNB-75 CNS
# SNB-19 CNS = system: SNB-19 CNS
# U251 CNS = system: U251 CNS
# PC-3 prostate = system: PC-3 prostate
# SK-MEL-5 melanoma = system: SK-MEL-5 melanoma
# UACC-62 melanoma = system: UACC-62 melanoma
# LOX IMVI melanoma = system: LOX IMVI melanoma
# SK-MEL-28 melanoma = system: SK-MEL-28 melanoma
# SK-MEL-2 melanoma = system: SK-MEL-2 melanoma
# EKVX NSCLC = system: EKVX NSCLC
# SN12C renal = system: SN12C renal
# UO-31 renal = system: UO-31 renal
# TK-10 renal = system: TK-10 renal
# ACHN renal = system: ACHN renal
# CAKI-1 renal = system: CAKI-1 renal
# A498 renal = system: A498 renal
# CCRF-CEM leukemia = system: CCRF-CEM leukemia
# MOLT-4 leukemia = system: MOLT-4 leukemia
# SR leukemia = system: SR leukemia
SMILES,growth (HT29 colon),growth (SNB-75 CNS),growth (SNB-19 CNS),growth (U251 CNS),growth (PC-3 prostate),growth (SK-MEL-5 melanoma),growth (UACC-62 melanoma),growth (LOX IMVI melanoma),growth (SK-MEL-28 melanoma),growth (SK-MEL-2 melanoma),growth (EKVX NSCLC),growth (SN12C renal),growth (UO-31 renal),growth (TK-10 renal),growth (ACHN renal),growth (CAKI-1 renal),growth (A498 renal),growth (CCRF-CEM leukemia),growth (MOLT-4 leukemia),growth (SR leukemia)
Cc1ccc2oc3nc(C)c(C(=O)NCc4ccccc4)cc3c(=O)c2c1,95%,88%,83.2%,79%,93.5%,76.9%,25.6%,68.8%,78.1%,8.63% (active),77.1%,96.5%,63%,87.2%,63.8%,60.3%,104%,76.4%,64.3%,79.9%
NC1(C(=O)O)CSSC1,90.7%,40.8%,36.4%,15.1%,79.1%,69.9%,97.4%,32.2%,34.8%,111%,78.9%,39.5%,57.6%,64.3%,49.4%,101%,56.2%,78.5%,87.3%,89.5%
O=C(Nc1ccncc1)C(=O)c1cn(S(=O)(=O)c2ccc(F)cc2)c2ccccc12,1.81% (active),45%,67.2%,19.4%,27.4%,17.7%,36.1%,38.3%,56.1%,11.2%,52.1%,41.9%,20.6%,79%,57.7%,52.9%,66.2%,43.6%,25.7%,2.09% (active)
O=C(Nc1ccncc1)C(=O)c1cn(S(=O)(=O)c2cc(Cl)cc(Cl)c2)c2ccccc12,42.4%,59.6%,82.4%,58.1%,63.9%,62.7%,57.4%,48%,78.4%,61.7%,52.3%,73.5%,75.2%,73.1%,68.4%,54.5%,63.1%,67.9%,73%,38%
COc1ccc2c(c1)-c1c(c3cc(OC)ccc3n(CCN(C)C)c1=O)C2=O,-63.4% (active),-3.22% (active),32.4%,20.3%,21.5%,11.7%,36.9%,-67.9% (active),41.3%,14.4%,34.5%,24.6%,-24.7% (active),-2.26% (active),8.27% (active),1.94% (active),48.6%,3.78% (active),1.5% (active),-12.4% (active)
O=c1c2ccccc2nc(SCCN2CCCCC2)n1CCc1ccccc1,30.1%,87%,102%,86.7%,89.2%,76.7%,97.8%,81.6%,101%,102%,70.7%,81.5%,57.2%,97.2%,102%,73.9%,83.1%,–,–,–
CN1CCCNc2c(c(=O)c2=O)NCCCN(C)CCCNc2c(c(=O)c2=O)NCCCN(C)CCCNc2c(c(=O)c2=O)NCCCN(C)CCCNc2c(c(=O)c2=O)NCCCN(C)CCCNc2c(c(=O)c2=O)NCCCN(C)CCCNc2c(c(=O)c2=O)NCCCN(C)CCCNc2c(c(=O)c2=O)NCCC1,59.3%,84.3%,40.5%,15.2%,77.5%,39.6%,43.7%,58.1%,22.6%,76.6%,61.7%,33.3%,17.2%,27.1%,43.3%,54.1%,72.5%,–,–,–
CC(=O)/C(=C/c1ccccc1)C(=O)CC(C)C,74.4%,91.4%,106%,63.6%,83.7%,88.1%,92.4%,-23% (active),95.6%,109%,99.6%,108%,83.1%,84.2%,84.7%,100%,96.1%,9% (active),34.1%,1.48% (active)
N=c1nc(N)ncn1-c1ccccc1,96.4%,86.5%,98.2%,95.1%,96.8%,102%,93.5%,94.9%,98.6%,106%,99.7%,87.3%,94.5%,102%,101%,97.9%,83.8%,84.9%,109%,97.4%
CCN(CC)CCCOCCCNc1cc(OC)cc2cccnc12,96.1%,94.7%,91.4%,91.5%,86.6%,96.4%,82.1%,90.2%,103%,107%,96.4%,87.7%,95.7%,137%,97.5%,103%,72%,90.9%,105%,100%
NC1=NC(=O)C(c2ccccc2)(c2ccccc2)S1,106%,107%,105%,99.4%,103%,110%,98.2%,101%,101%,101%,107%,106%,73.9%,100%,107%,114%,106%,97.1%,97.5%,94.8%
CC/C(=N\N=C(/CC)c1ccc(Br)cc1)c1ccc(Br)cc1,74.1%,89.9%,108%,105%,94.2%,104%,87.9%,98.7%,104%,97.3%,90.6%,96%,92.6%,111%,94.4%,99.3%,103%,105%,105%,96.9%
COc1ccc(-c2nc3ncccn3c2-c2nnc(-c3ccc(F)cc3)o2)cc1,107%,94.7%,96.9%,106%,92.8%,91.8%,91.1%,87.7%,99.5%,111%,96%,91%,79.2%,113%,97.6%,100%,81%,94.4%,97.1%,108%
O=C(Nc1ccncc1)C(=O)c1cn(S(=O)(=O)c2cccc(Cl)c2)c2ccccc12,29%,85.3%,89.8%,61.2%,72.4%,51.7%,61.2%,44.6%,86.5%,57.7%,52.3%,75.5%,57.7%,87.6%,82.8%,63.8%,69.4%,72.4%,53.1%,12%
CCN(CC)CCCC(C)Nc1ccc2ccc(Cl)cc2n1 (centres undefined),86.1%,77%,104%,92.7%,90.5%,97.7%,103%,95%,106%,117%,103%,88.8%,85.8%,100%,98.5%,104%,92.3%,102%,96.5%,96.4%
O=C(O)c1ccc(Cl)cc1Nc1ccc(F)cc1,101%,83.6%,87.1%,52.3%,83.9%,102%,92.4%,43.1%,86.2%,93.4%,67.3%,69.4%,62.5%,84.9%,82.4%,29.1%,83.7%,31.4%,56.8%,57.2%

# Source: PubChem BioAssay (NCI)
